D2 PAM-1: D2 dopamine receptor (human) potentiation; HEK293 T-REx D2, calcium flux, EC20 dopamine potentiation; potentiation, % at 10 µM; actives 0.34% (n = 340,000); AID 485347;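 active = potentiation over 3 SD above the plate norm, cut at about 30% in these data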; also: 0% is about no effect
Target sequence (P14416 whole entry, looked up): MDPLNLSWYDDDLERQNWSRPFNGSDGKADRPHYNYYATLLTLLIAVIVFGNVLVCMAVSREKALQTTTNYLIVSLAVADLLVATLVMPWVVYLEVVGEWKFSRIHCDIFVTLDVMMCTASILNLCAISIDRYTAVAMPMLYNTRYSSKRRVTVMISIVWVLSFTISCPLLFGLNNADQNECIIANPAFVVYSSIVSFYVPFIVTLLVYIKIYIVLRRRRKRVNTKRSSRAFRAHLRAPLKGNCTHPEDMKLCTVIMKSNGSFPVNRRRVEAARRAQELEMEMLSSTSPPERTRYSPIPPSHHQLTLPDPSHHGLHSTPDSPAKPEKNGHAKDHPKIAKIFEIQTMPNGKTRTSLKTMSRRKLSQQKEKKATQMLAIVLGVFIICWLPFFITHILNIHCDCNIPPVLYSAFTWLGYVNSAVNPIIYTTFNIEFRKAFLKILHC
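Calcium flux readout, no-wash dye, 1 read/s. Inducible HEK293 Trex D2 line, overnight 30 C. Compound alone 180 s (agonist flags), then EC20 dopamine, another 180 s to score potentiation.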
D2 ag-1: activates the human D2 dopamine receptor; HEK293 T-REx D2 cells, calcium flux agonist mode; actives 0.53% (n = 340,000); activation, % at 2 µM; AID 485358;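 active = activation over 3 SD above normal in the single-dose calcium agonist read, cut at about 30% in these data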; also: 0% is about no effect
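Calcium-flux readout, 1 cycle/sec over 180 s following compound pin transfer, in inducible HEK293 Trex D2 cells (force-coupled); dopamine controls included. Positive calcium responses during this window marked compounds as potential agonists.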
D2 ag-2: activates the human D2 dopamine receptor; activation, % (test concentration not listed); AID 624465; actives 0.084% (n = 360,000); DiscoveRx PathHunter D2 beta-arrestin, luminescence, 90 min; 100% = 57 uM dopamine signal; in the data active = activation above about 40%; inconclusive = between about 15% and that limit
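DiscoveRx PathHunter D2 beta-arrestin cells (2,100/well) attached overnight, then compound-stimulated 90 min at 37 C in HBSS/10 mM HEPES/0.1% Tween-20 buffer; beta-galactosidase complementation read by luminescence after 1 h at ambient temperature. Dopamine 57 uM final (EC100) as control.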
D2 PAM-2: potentiates the human D2 dopamine receptor allosterically; potentiation, % (test concentration not listed); actives 0.23% (n = 360,000); P14416; DiscoveRx D2 beta-arrestin cells, luminescence, 90 min; 100% = 57 uM dopamine signal; in the data active = potentiation above about 50%; inconclusive = mostly about 30% to 49%
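D2 cells co-treated with compound plus 50 nM dopamine (EC20) for 90 min at 37 deg C to detect potentiation. Beta-arrestin recruitment was read as enzyme-fragment luminescence after 1 h at ambient temperature. Full response was set by 57 uM dopamine.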
D2 antagonist: antagonists of human D2 dopamine receptor; HEK293 TREx D2 cells, calcium flux, dopamine EC80; inhibition, % at 10 µM; actives 2% (n = 340,000); AID 485344; in the data active = inhibition above about 30%; inactive = below that, where a call was filed; also: 0% is about no effect
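Read-out: kinetic calcium fluorescence (1 cycle/s) in inducible HEK293 T-REx D2 cells after an EC80 dopamine addition that followed 180 s compound preincubation. Loss of the dopamine response indicates antagonism.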
Numbers without * were called inactive; ? = inconclusive; / = no result shown. Hits are enriched below; roughly 2.4% of the tested compounds scored in any of these assays.

SMILES | D2 PAM-1 | D2 ag-1 | D2 ag-2 | D2 PAM-2 | D2 antagonist
O=C(O)c1ccc2nc(-c3cc4cccc(O)c4oc3=O)[nH]c2c1 | 4 | 0 | / | / | /
O=C(Cc1csc(Nc2nc(=S)[nH]c3ccccc23)n1)NCc1ccc(Cl)cc1 | -16 | 0 | 0 | -1 | 10
Cc1ccc([N+](=O)[O-])c(OCCCN2CCCCCC2)c1 | -27 | 0 | -4 | -18 | 71*
C=CCn1c(C)cc(C(=O)COC(=O)/C=C/c2cccc(OC)c2)c1C | 5 | -2 | -1 | 1 | 42*
CCCCCCCCOc1ccc(C2CC(=O)NC2=O)cc1 (configuration not stated) | 1 | 1 | -4 | -9 | -1
O=C(NCc1cccs1)C1CCCN1C(=O)Nc1ccc(Cl)cc1 (configuration not stated) | -5 | 1 | / | / | 32*
COc1ccc(/C=C/C(=O)Nc2ccccc2C(=O)NCC(c2ccc(OC)cc2)N(C)C)cc1 (configuration not stated) | / | -2 | 0 | -33 | 60*
COc1cccc(-c2cc(C(F)(F)F)n3ncc(C(=O)N4CCc5ccccc5C4)c3n2)c1 | 5 | -2 | -6 | -3 | 50*
CCN(C(=O)C1CCCN(c2ncnc3c2nc2n3CCCCC2)C1)c1cccc(C)c1 (configuration not stated) | 1 | 0 | / | / | /
N#Cc1ccsc1NC(=O)CN1C(=O)NC2(CCCC2)C1=O | -20 | 0 | / | / | 40*
O=C(CCCN=C1NS(=O)(=O)c2ccccc21)OCc1cc([N+](=O)[O-])cc2c1OCOC2 | 7 | 1 | 5 | -19 | -8
Cc1cc(NC(=O)CCC(=O)N(c2ccc(F)cc2)C(C(=O)NC2CCCC2)c2ccc(C)o2)no1 (configuration not stated) | 18 | 1 | 1 | -5 | 14
Cc1cccc(C)c1NC(=O)CN1C(=O)S/C(=C\c2cccn2-c2cccc(C(=O)O)c2)C1=O | -2 | 0 | -2 | -8 | 0
O=C1N(CN2CCN(c3cccc(Cl)c3)CC2)c2ccccc2C12OCCCO2 | -22 | 1 | -1 | -17 | 33*
COc1ccc(N2CCC(CNC(=O)Nc3cccc(OC)c3)C2)cc1 (configuration not stated) | -1 | 0 | -3 | -5 | 57*
O=c1oc2c(O)cccc2cc1-c1nc2ccccc2[nH]1 | 0 | 149* | 5 | 15 | -115
Cc1ccccc1C(=O)NC1CC2CCCC(C1)N2Cc1ccccc1 (configuration not stated) | -20 | -2 | -6 | 0 | 71*
O=C(O)CNCC1COc2ccccc2O1 (configuration not stated) | -7 | 0 | -3 | 6 | -22
Cc1ccc(S(=O)(=O)N2CCN(CC(=O)Nc3ccccc3Cl)CC2)cc1 | 10 | 0 | -2 | -1 | 40*
Cc1sc(-n2cccc2)c(C(C)NC(=O)Nc2ccccc2Cl)c1C (configuration not stated) | / | 0 | / | / | /
CC1CCN(CCc2nc3cc(NS(=O)(=O)c4ccc(F)cc4)ccc3n2C)CC1 | / | -1 | -1 | -40 | 36*
C=CCNCCCCOc1ccccc1-c1ccccc1 | -22 | 0 | -2 | -17 | 49*
CN(C)c1ccc(-c2nc3ccccn3c2Nc2ccc3c(c2)OCCO3)cc1 | -3 | 0 | / | / | /
COc1ccc(OCCN2CCN(S(=O)(=O)c3ccccc3C(F)(F)F)CC2)cc1 | -3 | 0 | 0 | -1 | 12
CCCS(=O)(=O)c1ncc(Cl)c(C(=O)N2CCN(c3ccc(OC)cc3)CC2)n1 | 0 | 0 | / | / | /
SMILES | D2 PAM-1 | D2 ag-1 | D2 ag-2 | D2 PAM-2 | D2 antagonist
CCOc1ccc(-n2nc(CO)c(C(=O)NCC(c3ccccc3)c3ccccc3)n2)cc1 | 3 | -1 | / | / | /
Cn1nccc1NC(=O)Nc1ccc(Cl)cc1 | -10 | 0 | -1 | -1 | 43*
O=S(=O)(Nc1cccc2ccccc12)c1cccs1 | -2 | 0 | 91* | 1 | -17
COc1ccc(C2C=C(c3ccccc3)Nc3nc(NC(=O)c4cccc([N+](=O)[O-])c4)nn32)cc1 (configuration not stated) | / | 1 | / | / | /
O=C(O)C1CCCCC1C(=O)Nc1ccc(S(=O)(=O)N2CCCCCC2)cc1 (configuration not stated) | -4 | 0 | -7 | -2 | -28
O=C(c1ccco1)[C@@H]1[C@@H]2C(=O)N(c3ccc(F)cc3)C(=O)[C@@H]2[C@H]2C=Cc3ccccc3N21 | 12 | 1 | -1 | -1 | 43*
COc1ccccc1N1CCN(Cc2ccc(O)c3ncccc23)CC1 | 16 | 0 | -10 | -28 | -26

Compound activity (PubChem BioAssay)
